A selection: hits, their analogues and other compounds. The true share with any hit is near 3.9%.
CCHF vOTU inh: blocks the CCHF virus ovarian tumor domain protease. CCHFV vOTU protease, Pep-AMC fluorescence. inhibition, % at 11.5 µM. hit rate 0.55% among 370,000. AID 651958; in the data active = inhibition above about 30%; also: 0% = vehicle wells with enzyme and 100% = no enzyme wells
BoNT-A LC inh2: inhibitors of Botulinum neurotoxin A light chain protease | multiplex microsphere protease substrate cleavage, flow cytometry | hit rate 0.17% among 360,000 | AID 588499 | inhibition, % at 10 µM; also: plate controls were buffer without enzyme for full effect and enzyme alone for no effect
SARS 3CLpro inh: SARS-CoV 3CLpro protease inhibition; recombinant SARS-CoV 3CLpro, quenched FRET peptide cleavage; inhibition, % at 6 µM; hit rate 0.14% among 290,000; in the data active = inhibition above about 12%
Anthrax LF inh2: anthrax lethal factor protease inhibition; AID 588501; hit rate 0.12% among 360,000; inhibition, % at 10 µM; multiplex microsphere protease cleavage assay, LF; also: plate controls were buffer without enzyme for full effect and enzyme alone for no effect
BoNT F protease: blocks Botulinum neurotoxin F light chain protease; Multiplex microsphere protease cleavage assay, flow cytometry; inhibition, % at 10 µM; hit rate 0.22% among 360,000; in the data active = inhibition above about 35%, passing the limit was not always enough; inconclusive = no clear call, values can overlap the other calls; also: plate controls were buffer without enzyme for full effect and enzyme alone for no effect
Autofluor counter: compound fluorescence in toxin protease inhibitor counterscreen. compound autofluorescence counterscreen, microsphere flow cytometry; hits give high values. fluorescence intensity (concentration not given with the values). hit rate 3.1% among 360,000; in the data active = fluorescence intensity above about 16000; inconclusive = no clear call, values can overlap the other calls
* marks the source's active call; other numbers are inactive results; ? = inconclusive; / = not tested or not shown. Rule as the data show it, unless noted: active = inhibition above about 30%; inconclusive = no clear call, values can overlap the other calls; inactive = below that.

SMILES	CCHF vOTU inh	BoNT-A LC inh2	SARS 3CLpro inh	Anthrax LF inh2	BoNT F protease	Autofluor counter
Cc1ccc(SCC(=O)NNC(=O)c2cncc(Br)c2)cc1	-3	0	/	2	-1	3900
COc1ccc(S(=O)(=O)N2CCC(C(=O)NCc3cccc(OC)c3)CC2)cc1	17	0	9	-3	18	4495
COc1ccc(C(CNC(=O)CNS(=O)(=O)c2ccc(NC(C)=O)cc2)N2CCOCC2)cc1 (stereo not given)	2	-2	/	-6	-4	6258
O=C(c1cnc(-c2ccc(Cl)cc2)s1)c1ccc(Cl)cc1Cl	/	2	4	3	-2	16515*
C=CC[C@@H](CC(=O)N(CCO)Cc1ccccc1)C(=O)N[C@H](COC(=O)[C@@H](CC=C)Cc1ccc(F)cc1)Cc1c[nH]c2ccccc12	14	0	/	-4	-9	2828
Cc1nc2ccc(C(=O)N3CCN(C(=O)C(Cl)Cl)CC3)cc2n1C1CCCC1	3	/	/	/	/	/
CCCn1c(-c2ccc(OC)cc2)nc2nc3ccccc3nc21	-20	3	5	6	2	22319*
CC(=O)NS(=O)(=O)c1ccc(NC(=O)NC2CCCCC2)cc1	-1	0	3	-2	-4	23046*
Fc1ccc(CNn2cnnc2SCc2ccc(F)cc2)cc1	9	1	3	14	1	6004
CC(OC(=O)CCc1nc2ccccc2c(=O)[nH]1)C(=O)c1ccc(C(C)(C)C)cc1 (stereo not given)	5	-1	2	0	-1	1921
COCCCNC(=O)[C@H](Cc1ccccc1)NC(=O)CC[C@H]1O[C@@H](n2ccc(=O)[nH]c2=O)[C@H](O)[C@@H]1O	-7	0	/	-1	1	6250
CCc1nnc(NC(=O)CSc2nnc(-c3ccco3)n2CC)s1	2	-2	1	2	0	22759*
CNC(=O)c1sc(-c2ccccc2)nc1C	-5	0	-5	0	0	2996
O=C(Nc1c(C(=O)N2CCOCC2)cnn1-c1ccccc1)c1ccco1	-11	?	1	-4	-2	23770*
Cc1ccccc1Cn1ccc2ccc(-c3ccc4ccn(Cc5ccccc5)c4c3)cc21	5	/	/	/	/	/
CC(C)(C)C1CCc2onc(C(=O)Nc3cnn(Cc4ccc(F)cc4)c3)c2C1 (stereo not given)	6	4	3	-1	0	18196*
CCOC(=O)c1oc2ccccc2c1NC(=O)c1cccc(OC)c1	-3	1	-3	-1	-1	22777*
NNC(=O)c1nn(-c2ccc(Cl)cc2)ccc1=O	10	?	2	-2	-4	23538*

Screens: PubChem BioAssay, several laboratories
